Reference: PubChem BioAssay AID1159580 (chemical genetic matrix, 2015)
Hit rate of the full screen: of about 5,500 compounds, about 2,000 (36%) were called active. Roughly 18% stayed inconclusive and do not appear here. No stated cut-off is given here; in the data, active means normalized growth mostly below about 0.91 (no sharp cut-off); inconclusive means no clear call, values can overlap the other calls; inactive means mostly above about 0.92. Some of the results follow.

Experiment: chemical genetic growth profiling, strain panel (AID 1159580);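 further: tested at 20 µM; growth read once vehicle control cultures reached saturation at 30 °C; 1 = growth at the plate median or of vehicle wells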
Settings: S. cerevisiae deletion strains, growth OD
[1] = locus YAL013W, strain DEP1, stronger effect = lower value
[2] = locus YBR229C, strain ROT2, stronger effect = lower value
[3] = locus YDL101C, strain DUN1, stronger effect = lower value
[4] = locus YDL134C, strain PPH21, stronger effect = lower value
[5] = locus YDR150W, strain NUM1, stronger effect = lower value
[6] = locus YEL061C, strain CIN8, stronger effect = lower value
[7] = locus YGR078C, strain PAC10, stronger effect = lower value
[8] = locus YHR030C, strain SLT2, stronger effect = lower value
[9] = locus YHR087W, strain rtc3, stronger effect = lower value
[10] = locus YJR043C, strain POL32, stronger effect = lower value
[11] = locus YJR075W, strain HOC1, stronger effect = lower value
[12] = locus YKL190W, strain CNB1, stronger effect = lower value
[13] = locus YLR039C, strain RIC1, stronger effect = lower value
[14] = locus YLR058C, strain SHM2 (second series), stronger effect = lower value
[15] = locus YLR085C, strain ARP6, stronger effect = lower value
[16] = locus YLR262C, strain YPT6, stronger effect = lower value
[17] = locus YML094W, strain GIM5, stronger effect = lower value
[18] = locus YMR219W, strain ESC1, stronger effect = lower value
[19] = locus YMR263W, strain SAP30, stronger effect = lower value
[20] = locus YNL153C, strain GIM3, stronger effect = lower value
[21] = locus YNL298W, strain CLA4 (second series), stronger effect = lower value
[22] = locus YNL322C, strain KRE1, stronger effect = lower value
[23] = locus YNR030W, strain Alg12, stronger effect = lower value
[24] = locus YPL055C, strain LGE1, stronger effect = lower value
[25] = locus YPL241C, strain CIN2, stronger effect = lower value
[26] = locus YPR135W, strain CTF4, stronger effect = lower value
[27] = locus YAR019C, strain CDC15, stronger effect = lower value
[28] = locus YBL105C, strain PKC1, stronger effect = lower value
[29] = locus YBR135W, strain CKS1, stronger effect = lower value
[30] = locus YBR136W, strain MEC1, stronger effect = lower value
[31] = locus YBR160W, strain CDC28, stronger effect = lower value
[32] = locus YDL017W, strain CDC7, stronger effect = lower value
[33] = locus YDL028C, strain MPS1, stronger effect = lower value
[34] = locus YDL108W, strain KIN28, stronger effect = lower value
[35] = locus YDL132W, strain cdc53, stronger effect = lower value
[36] = locus YDL214C, strain PRR2, stronger effect = lower value
[37] = locus YDR052C, strain DBF4, stronger effect = lower value
[38] = locus YDR054C, strain cdc34, stronger effect = lower value
[39] = locus YDR226W, strain ADK1, stronger effect = lower value
[40] = locus YDR477W, strain SNF1, stronger effect = lower value
[41] = locus YER123W, strain YCK3, stronger effect = lower value
[42] = locus YER133W, strain GLC7, stronger effect = lower value
[43] = locus YFL009W, strain cdc4, stronger effect = lower value
[44] = locus YFL029C, strain CAK1, stronger effect = lower value
[45] = locus YFR003C, strain YPI1, stronger effect = lower value
[46] = locus YFR019W, strain FAB1, stronger effect = lower value
[47] = locus YFR028C, strain CDC14, stronger effect = lower value
[48] = locus YGR040W, strain KSS1, stronger effect = lower value
[49] = locus YGR052W, strain FMP48, stronger effect = lower value
[50] = locus YGR092W, strain DBF2, stronger effect = lower value
[51] = locus YHR079C, strain IRE1, stronger effect = lower value
[52] = locus YHR082C, strain KSP1, stronger effect = lower value
[53] = locus YHR205W, strain SCH9, stronger effect = lower value
[54] = locus YIL147C, strain SLN1, stronger effect = lower value
[55] = locus YJL095W, strain BCK1, stronger effect = lower value
[56] = locus YJL128C, strain PBS2, stronger effect = lower value
[57] = locus YJL157C, strain FAR1, stronger effect = lower value
[58] = locus YJR016C, strain ILV3, stronger effect = lower value
[59] = locus YJR066W, strain TOR1 (second series), stronger effect = lower value
[60] = locus YJR066W, strain TOR1, stronger effect = lower value
[61] = locus YKL048C, strain ELM1, stronger effect = lower value
[62] = locus YKL067W, strain YNK1, stronger effect = lower value
[63] = locus YKL101W, strain HSL1, stronger effect = lower value
[64] = locus YKL193C, strain SDS22, stronger effect = lower value
[65] = locus YKL203C, strain TOR2, stronger effect = lower value
[66] = locus YLR113W, strain HOG1, stronger effect = lower value
[67] = locus YLR133W, strain CKI1, stronger effect = lower value
[68] = locus YLR403W, strain SFP1, stronger effect = lower value
[69] = locus YML070W, strain DAK1, stronger effect = lower value
[70] = locus YMR001C, strain CDC5, stronger effect = lower value
[71] = locus YMR205C, strain PFK2 (second series), stronger effect = lower value
[72] = locus YMR277W, strain FCP1, stronger effect = lower value
[73] = locus YNL006W, strain LST8, stronger effect = lower value
[74] = locus YNL020C, strain ARK1, stronger effect = lower value
[75] = locus YNL161W, strain CBK1, stronger effect = lower value
[76] = locus YNL183C, strain NPR1, stronger effect = lower value
[77] = locus YNL207W, strain RIO2, stronger effect = lower value
[78] = locus YNL222W, strain SSU72, stronger effect = lower value
[79] = locus YNL307C, strain MCK1 (second series), stronger effect = lower value
[80] = locus YOL078W, strain AVO1, stronger effect = lower value
[81] = locus YOL136C, strain PFK27, stronger effect = lower value
[82] = locus YOR061W, strain CKA2, stronger effect = lower value
[83] = locus YOR119C, strain RIO1, stronger effect = lower value
[84] = locus YOR231W, strain MKK1, stronger effect = lower value
[85] = locus YOR329C, strain SCD5, stronger effect = lower value
[86] = locus YPL031C, strain PHO85, stronger effect = lower value
[87] = locus YPL153C, strain RAD53, stronger effect = lower value
[88] = locus YPL204W, strain HRR25, stronger effect = lower value
[89] = locus YPL209C, strain IPL1, stronger effect = lower value
[90] = locus YPL256C, strain CLN2, stronger effect = lower value
[91] = locus YPR025C, strain CCL1, stronger effect = lower value
[92] = locus YPR106W, strain ISR1, stronger effect = lower value
[93] = locus YPR111W, strain DBF20, stronger effect = lower value
[94] = strain NNK1, stronger effect = lower value
[95] = strain TSCII, stronger effect = lower value

Measured: normalized growth

O=C(NNc1c(Cl)cc(Cl)cc1Cl)NC(=O)c1ccccc1F
inactive: [1] 0.997 | [2] 0.982 | [3] 0.998 | [4] 1.02 | [5] 1.02 | [6] 0.996 | [7] 1 | [8] 0.905 | [9] 1.02 | locus YJL187C, strain SWE1, stronger effect = lower value 0.999 | [10] 1 | [11] 0.99 | [12] 1.02 | [13] 0.936 | [14] 1.02 | [15] 0.992 | [16] 0.965 | [17] 1 | [18] 1.02 | [19] 1.01 | locus YNL128W, strain TEP1, stronger effect = lower value 1.01 | [20] 0.989 | [21] 0.986 | [22] 1 | [23] 1.04 | [24] 1.01 | [25] 0.986 | [26] 0.966

O=C(NNc1ccc(Cl)cc1)c1ccc(F)cc1F
inactive: [27] 0.937 | [28] 0.942 | [29] 0.952 | [30] 0.946 | [31] 0.942 | [32] 0.95 | [33] 0.959 | [3] 0.949 | [34] 0.959 | [35] 0.967 | [36] 0.701 | [37] 0.938 | [38] 0.949 | [39] 0.967 | [40] 0.701 | [42] 0.755 | [43] 0.971 | [44] 0.944 | [45] 0.952 | [47] 0.958 | [48] 0.718 | [49] 0.63 | [51] 0.747 | [52] 0.762 | [53] 0.663 | [54] 0.953 | [56] 0.897 | [57] 0.736 | [58] 0.94 | [60] 0.759 | [62] 0.752 | [63] 0.784 | [64] 0.949 | [65] 0.855 | [68] 0.744 | [70] 0.942 | [71] 0.826 | [72] 0.956 | [73] 0.968 | [74] 0.765 | [75] 0.947 | [76] 0.777 | [77] 0.946 | [78] 0.946 | [80] 0.948 | [83] 0.796 | [84] 0.695 | [85] 0.95 | [86] 0.766 | [87] 0.696 | [88] 0.723 | [89] 0.941 | [91] 0.947 | [92] 0.965 | [93] 0.974 | [94] 0.937 | [95] 0.947
active: [41] 0.404 | [46] 0.547 | [50] 0.345 | [8] 0.372 | [55] 0.271 | [59] 0.606 | [61] 0.747 | [66] 0.373 | [67] 0.701 | [69] 0.54 | [79] 0.451 | [81] 0.616 | [82] 0.399 | [90] 0.487

Cc1ccc(N2C(=O)CSC2c2ccc(Cl)c(Cl)c2)cc1Cl (stereo not drawn)
active: [8] 0.808 | [66] 0.791 | [90] 0.826
inactive: [27] 0.982 | [28] 0.974 | [29] 0.982 | [30] 0.976 | [31] 0.978 | [32] 0.975 | [33] 0.977 | [3] 0.97 | [34] 0.98 | [35] 0.982 | [36] 0.95 | [37] 0.98 | [38] 0.971 | [39] 0.973 | [40] 0.96 | [41] 0.956 | [42] 0.981 | [43] 0.977 | [44] 0.977 | [45] 0.973 | [46] 0.97 | [47] 0.988 | [48] 0.965 | [49] 1.01 | [50] 0.935 | [51] 0.887 | [52] 1.07 | [53] 0.94 | [54] 0.981 | [55] 0.918 | [56] 0.922 | [57] 0.961 | [58] 0.988 | [59] 0.913 | [60] 0.995 | [61] 0.957 | [62] 0.959 | [63] 0.953 | [64] 0.977 | [65] 1.01 | [67] 0.947 | [68] 0.95 | [69] 0.943 | [70] 0.975 | [71] 0.977 | [72] 0.981 | [73] 0.976 | [74] 0.933 | [75] 0.977 | [76] 0.994 | [77] 0.968 | [78] 0.988 | [79] 0.942 | [80] 0.982 | [81] 0.928 | [82] 0.953 | [83] 1.03 | [84] 0.937 | [85] 0.972 | [86] 0.957 | [87] 0.984 | [88] 0.933 | [89] 0.976 | [91] 0.977 | [92] 0.971 | [93] 0.962 | [94] 0.959 | [95] 0.981

O=C1CSC(c2ccc(Cl)c(Cl)c2)N1c1ccc(F)cc1 (stereo not drawn)
active: [4] 0.886
inactive: [1] 0.988 | [2] 0.975 | [3] 0.964 | [5] 0.968 | [6] 0.988 | [7] 0.975 | [8] 0.95 | [9] 0.985 | [10] 0.974 | [11] 0.939 | [12] 0.985 | [13] 0.994 | [14] 1 | [15] 0.942 | [16] 0.947 | [17] 0.95 | [18] 0.994 | [19] 0.989 | [20] 0.962 | [21] 0.93 | [22] 0.988 | [23] 0.906 | locus YOL006C, strain TOP1, stronger effect = lower value 0.889 | [24] 0.971 | [25] 0.977 | [26] 0.85

O=C1CSC(c2ccc(C(F)(F)F)cc2)N1c1ccc(C(F)(F)F)cc1 (stereo not drawn)
active: [66] 0.829
inactive: [27] 0.998 | [28] 1 | [29] 0.997 | [30] 1 | [31] 1 | [32] 1 | [33] 0.999 | [3] 1 | [34] 0.996 | [35] 0.997 | [36] 0.952 | [37] 1.01 | [38] 1 | [39] 1 | [40] 0.966 | [41] 0.911 | [42] 0.968 | [43] 1 | [44] 0.986 | [45] 0.994 | [46] 0.95 | [47] 0.993 | [48] 0.962 | [49] 0.972 | [50] 0.979 | [8] 0.878 | [51] 0.897 | [52] 0.936 | [53] 0.885 | [54] 1 | [55] 0.933 | [56] 0.939 | [57] 0.976 | [58] 1 | [59] 0.951 | [60] 0.936 | [61] 0.968 | [62] 0.946 | [63] 0.923 | [64] 1 | [65] 1.02 | [67] 0.949 | [68] 0.949 | [69] 0.924 | [70] 1 | [71] 0.942 | [72] 0.999 | [73] 1 | [74] 0.957 | [75] 1.01 | [76] 0.898 | [77] 0.995 | [78] 1 | [79] 0.941 | [80] 1.01 | [81] 0.937 | [82] 0.943 | [83] 1.03 | [84] 0.914 | [85] 1 | [86] 0.97 | [87] 0.96 | [88] 0.959 | [89] 1.01 | [90] 0.871 | [91] 0.998 | [92] 0.988 | [93] 0.979 | [94] 0.98 | [95] 0.999
